KKLEB cytotox = counter-screen for CF NF-kB inhibitors: cytotoxicity; activity change (cytotoxicity), % at 5 µM; KKLEB CF airway cells viability, ATPlite luminescence, overnight; active compounds read low; cells stimulated with P. aeruginosa culture filtrate; 0.36% of 360,000 active;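 active = corrected activity change at or below -50% at 5 µM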
Peg3 prom inh-1 = Peg3 promoter activity inhibition | inhibition, % at 20 µM | 1.7% of 360,000 active | HeLa PEG-Prom luciferase reporter, luminescence, overnight;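 active = inhibition of at least 50% at 20 µM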
HIF-2a inh = blocks HIF-2a reporter activity; 786-0 RCC cells HIF-2a reporter, luciferase luminescence, overnight; inhibition, % at 18.8 µM; 0.72% of 360,000 active; AID 624352;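 active = inhibition of the luminescence signal of 40% or more relative to plate controls, in a single-dose primary screen at 18.75 µM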
ABHD5-PLIN5 inh = inhibitors of human ABHD5-perilipin-5 interaction; Q00G26+Q8WTS1; Split G. princeps luciferase complementation, luminescence, 4 h; inhibition, % at 4 µM; 0.78% of 360,000 active;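 active = inhibition above the mean inhibition across every tested compound plus 3 SD, cut at about 22% in these data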
Target sequence (Q00G26 whole entry, looked up): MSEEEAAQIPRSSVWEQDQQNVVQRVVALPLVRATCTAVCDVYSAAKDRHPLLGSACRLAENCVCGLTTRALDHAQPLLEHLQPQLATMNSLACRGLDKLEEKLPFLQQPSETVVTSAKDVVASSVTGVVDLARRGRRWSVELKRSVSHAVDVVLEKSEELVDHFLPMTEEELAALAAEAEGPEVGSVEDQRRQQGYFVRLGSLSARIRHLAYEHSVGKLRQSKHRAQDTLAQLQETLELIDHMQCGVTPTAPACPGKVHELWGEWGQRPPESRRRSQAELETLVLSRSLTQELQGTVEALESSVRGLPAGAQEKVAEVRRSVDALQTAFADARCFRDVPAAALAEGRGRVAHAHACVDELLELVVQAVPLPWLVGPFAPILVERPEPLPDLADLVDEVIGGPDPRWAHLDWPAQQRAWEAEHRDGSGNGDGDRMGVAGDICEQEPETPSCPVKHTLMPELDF
Target sequence (Q8WTS1 whole entry, looked up): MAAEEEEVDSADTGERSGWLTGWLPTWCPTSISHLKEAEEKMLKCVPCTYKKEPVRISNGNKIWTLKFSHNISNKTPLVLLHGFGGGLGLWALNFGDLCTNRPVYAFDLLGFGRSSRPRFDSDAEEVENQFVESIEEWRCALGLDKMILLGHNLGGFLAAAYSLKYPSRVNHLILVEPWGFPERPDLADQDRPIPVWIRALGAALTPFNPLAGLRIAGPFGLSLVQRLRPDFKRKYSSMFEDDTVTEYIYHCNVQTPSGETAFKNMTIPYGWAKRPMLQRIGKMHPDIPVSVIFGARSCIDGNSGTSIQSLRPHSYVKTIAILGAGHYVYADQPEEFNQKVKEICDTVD
TRPM1 prom inh = inhibitors of MITF-driven TRPM1 promoter in melanoma cells | SK-MEL-5 TRPM1 promoter luciferase, 24 h | inhibition, % at 12.5 µM | 0.83% of 330,000 active | AID 488899;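 active = mean inhibition across replicates of 60% or more, whatever share of single replicates reaches that level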
CF NFkB block = blocks PAF-induced NF-kB reporter in cystic fibrosis cells; KKLEB NF-kB-GFP reporter, GFP fluorescence overnight; AID 588850; 0.86% of 360,000 active; inhibition, % at 5 µM;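 active = at least 50% inhibition at 5 µM, scaled per plate between neutral and stimulator controls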;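 also: PAF is a Pseudomonas aeruginosa culture filtrate used as stimulus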
Peg3 prom inh-2 = confirmation of Peg3 promoter inhibitors; shares compounds with Peg3 prom inh-1; inhibition, % at 20 µM; HeLa PEG-Prom luciferase reporter, luminescence, overnight; 84% of 1,300 active;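 active = at 20 µM dose, 40% or more inhibition averaged across four replicates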
Large screens that a line does not name were inactive (follow-up assays come after a bar, where shown). Shown are actives, neighbours in structure and some others; about 3% of the full set was active somewhere.

C[C@@H]1CN([C@H](C)CO)C(=O)CCCn2cc(nn2)CO[C@H]1CN(C)C(=O)Nc1ccnc(N2CCOCC2)c1	none (no result: TRPM1 prom inh)
Cc1c([N+](=O)[O-])cc(N2C(=O)C=CC2=O)cc1[N+](=O)[O-]	Peg3 prom inh-1 105.1 | Peg3 prom inh-2 98.3
CCOC(=O)c1ccc2ncc(C(=O)OCC)c(NCCN(C)C)c2c1	Peg3 prom inh-1 55.0 | Peg3 prom inh-2 55.3
CCOc1cccc2sc(N(CCCN(C)C)C(=O)c3ccc(S(=O)(=O)N(CC)Cc4ccccc4)cc3)nc12	Peg3 prom inh-1 94.9, ABHD5-PLIN5 inh 22.6 | Peg3 prom inh-2 97.4
COc1ccc(-c2cc(C(=O)N3CCN(c4ncccn4)CC3)c3ccccc3n2)c(OC)c1	Peg3 prom inh-1 53 | Peg3 prom inh-2 45
COC(=O)c1c(-c2ccsc2)sc2ccc(-c3cc(OC)c(OC)c(OC)c3)cc12	none
COc1ccc(N2CCN(c3ncnc4c3[nH]c3ccccc34)CC2)cc1	none
O=C(N/N=C\c1c(O)ccc2ccccc12)c1cncc(Br)c1	Peg3 prom inh-1 65.5 | Peg3 prom inh-2 59.6
O=C(O)c1cccc(COc2ccc3c(c2)CCC3)c1	Peg3 prom inh-1 85, HIF-2a inh 88, TRPM1 prom inh 96 | Peg3 prom inh-2 73
CCOC(=O)C1CCN(c2cc3c(cc2NC(=O)c2ccccc2OCC)n(C)c(=O)n3C)CC1	Peg3 prom inh-1 51 | Peg3 prom inh-2 45
Cc1cc(NS(=O)(=O)c2ccc(NC(=O)/C=C/c3cccc(Cl)c3)cc2)no1	none
Cc1sc2ncnc(N3CCC(C(=O)Nc4ccc(Cl)c(Cl)c4)CC3)c2c1C	none
Cc1ccc2sc(N(CCCN(C)C)C(=O)c3ccc(S(=O)(=O)N(C)Cc4ccccc4)cc3)nc2c1C	Peg3 prom inh-1 65.5, TRPM1 prom inh 77.9 | Peg3 prom inh-2 95.8
COc1ccc(-c2sc3ccccc3c2-c2ccc(OCCN3CCCCC3)cc2)cc1	Peg3 prom inh-1 95.9 | Peg3 prom inh-2 79.2
CC(C)(C)S(=O)N1Cc2cc(C(=O)NCc3ccc(Oc4ccccc4)cc3)nc(-c3cccc(-c4cc5ccccc5o4)c3)c2[C@@H]1CCO (stereo not given in full)	Peg3 prom inh-1 80 (no result: TRPM1 prom inh) | Peg3 prom inh-2 inactive
COc1ccc(CCNC(=O)CSc2nnc3ccccn23)cc1	none
CCn1cc(C(=O)NCCc2ccc(OC)cc2)c(=O)c2ccc(C)nc21	none
COc1ccc(C(=O)Nc2ccnn2C2CCN(C(=O)c3cccnc3)CC2)cc1	none
Cc1ccc(S(=O)(=O)N2CCCCC2)cc1C(=O)OC1CCCCC1=O (stereo not given)	none
CCn1c(/C=C2\C(=O)Nc3ccccc32)nc2ccccc2c1=O	Peg3 prom inh-1 52 | Peg3 prom inh-2 inactive
O=C(CCc1ccccc1)NC(NC(=S)Nc1ccc(Br)cc1)C(Cl)(Cl)Cl (stereo not given)	Peg3 prom inh-1 53.1 | Peg3 prom inh-2 inactive
N/C(=N\OC(=O)c1ccccc1)C(Cc1ccccc1)C(=O)NOC(=O)c1ccccc1 (stereo not given)	Peg3 prom inh-1 99, TRPM1 prom inh 62 | Peg3 prom inh-2 99
CC(C)(C)NC(=O)C(C1CC1)n1c(=O)c(-c2cc3ccccc3[nH]2)nc2ccccc21 (stereo not given)	none (no result: KKLEB cytotox, Peg3 prom inh-1, TRPM1 prom inh, CF NFkB block)
Cc1cc(Cl)n2ncc(-c3ccccc3)c2n1	Peg3 prom inh-1 86.7 | Peg3 prom inh-2 68.1
CCOC(=O)c1sc2nc(CSc3ccccc3)nc(N3CCC(C(N)=O)CC3)c2c1C	none
O=C(CNc1ccccc1)N/N=C/c1c(O)ccc2ccccc12	Peg3 prom inh-1 63.6 | Peg3 prom inh-2 68.0
Cc1ccccc1C(=O)N1CCC(C(=O)Nc2ccc(S(=O)(=O)N3CCCCC3)cc2)CC1	none
Cc1c(C(=O)NCc2cccc(C(F)(F)F)c2)sc(=O)n1Cc1ccc(S(=O)(=O)N(C)C)cc1	none (no result: TRPM1 prom inh)
O=C(O)c1cccc(COc2ccc(CO)cc2Cl)c1	Peg3 prom inh-1 100, HIF-2a inh 89, TRPM1 prom inh 105 | Peg3 prom inh-2 88
COc1ccc(CC(N)c2csc(NC(=O)c3ccccc3)n2)cc1 (stereo not given)	none (no result: TRPM1 prom inh)
COc1ccc(-c2cc(C(=O)N3CCN(c4ccccc4F)CC3)c3ccccc3n2)c(OC)c1	Peg3 prom inh-1 51 | Peg3 prom inh-2 52
CC1=CC=CC2=NC(=O)CC(C)(C(=O)N(CC(=O)NC3CCCC3)c3ccc(F)cc3)N12 (stereo not given)	none
O=S(=O)(c1ccc(Cl)cc1)N1CCN(Cc2ccc(O)c3ncccc23)CC1	Peg3 prom inh-1 52, TRPM1 prom inh 64 | Peg3 prom inh-2 56
COC(=O)CSC1=NS(=O)(=O)c2ccccc21	Peg3 prom inh-1 73.6 | Peg3 prom inh-2 80.5
Cc1ccc(C)c(S(=O)(=O)N2CCN(c3nc(-c4cccnc4)nc4ccccc34)CC2)c1	Peg3 prom inh-1 64 | Peg3 prom inh-2 47
Cc1ccc(NCCN(C)C)c2c(=O)c3cc(O)ccc3sc12	Peg3 prom inh-1 106, TRPM1 prom inh 93 | Peg3 prom inh-2 100
COc1cc2c(cc1OC)CN(c1nc(-c3cccnc3)nc3ccccc13)CC2	Peg3 prom inh-1 65 | Peg3 prom inh-2 71
CCOc1ccc(OCc2cccc(C(=O)O)c2)cc1	Peg3 prom inh-1 100, HIF-2a inh 89, TRPM1 prom inh 93 | Peg3 prom inh-2 96
Cc1ccc(C(=O)N/N=C/c2ccc([N+](=O)[O-])s2)cc1	Peg3 prom inh-1 82.2, HIF-2a inh 90.8, TRPM1 prom inh 104.7 | Peg3 prom inh-2 79.8
COc1ccc(N=C2C(=S)N(c3ccc(OC)cc3)C(=NS(=O)(=O)c3ccccc3)N2c2ccccc2)cc1	none
COc1ccc(/C=C2\SC(=S)N(CCCC(=O)NNC(=O)c3ccccc3O)C2=O)cc1	Peg3 prom inh-1 71.1, HIF-2a inh 90.4, TRPM1 prom inh 92.1 | Peg3 prom inh-2 71.5
Cc1ccc(-n2nc3ccc(NC(=O)/C=C/c4ccco4)cc3n2)cc1	none
O=C(CCCN1C(=O)/C(=C/c2ccccc2Cl)SC1=S)NNC(=O)c1ccccc1Cl	Peg3 prom inh-1 60.0, HIF-2a inh 92.7 | Peg3 prom inh-2 67.9
COc1ccc(C(=O)O)cc1S(=O)(=O)Nc1ccc(N2CCCCC2)cc1	none
C=CCOc1c(/C=N\NC(N)=O)cccc1OC	none
CCCN1CCN(CCCNC(=S)Nc2ccc3nc(N4CCN(CC)CC4)cc(C)c3c2)CC1	none
O=C(Nc1ccc2oc(-c3ccncc3)nc2c1)c1ccc([N+](=O)[O-])o1	Peg3 prom inh-1 102, TRPM1 prom inh 72 | Peg3 prom inh-2 98
Cc1nc(OCC(C)C)c2sc3nc4c(cc3c2n1)COC(C)(C)C4	none (no result: TRPM1 prom inh)
